The text below walks through data of paper PMC5540273 (PLoS ONE, 2017).

Some test systems named below: ADCK4; AKT1; AKT2; AKT3; ALK; ANKK1; AURKA; AURKB; AURKC; AXL; BLK; BMPR1A; BMPR1B; BMPR2.
What all share (settings): concentration: 1 μM,replicates: in singlicate; n = 1
The next test relates to T1, AMPK-alpha1.
T1 construct: gene PRKAA1

The test system of a further test is T2, AMPK-alpha2.
T2 construct: gene PRKAA2

For a further test, the system named is T3, ARK5.
T3 construct: gene NUAK1

In a further test the test system is T4, ASK1.
T4 construct: gene MAP3K5

The test system of a further test is T5, ASK2.
T5 construct: gene MAP3K6

The next test has as its system T6, BIKE.
T6 construct: gene BMP2K
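Further: KINOMEscan kinase panel screen.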

With `O=C(Nc1cccc(Oc2ccc3nccn3n2)c1)Nc1cccc(C(F)(F)F)c1`, the “%Inh” value is listed as 0% in the test on ADCK4; 0% with AKT1; 0% in the test on AKT2; 7% in the test with AKT3; 14% in the test with ALK; 0% with AMPK-alpha1. In addition, the “%Inh” value in the test on AMPK-alpha2 worked out at 0%; in the test on ANKK1, 0%; with ARK5, 8%; in the test with ASK1, 0%; in the test with ASK2, 4%; in the test with AURKA, 0%. The “%Inh” value with AURKB is reported as 0%; with AURKC, 41%; in the test on AXL, 35%; with BIKE, 11%; in the test on BLK, 9%; with BMPR1A, 0%. Moreover, the “%Inh” value with BMPR1B and with BMPR2 was 0% each time.

In the case of `Cc1ccc(C(=O)Nc2ccc(Oc3ccc4nc(NC(=O)C5CC5)cn4c3)c(F)c2)c(=O)n1-c1ccccc1`, the “%Inh” value with ADCK4 was determined as 27%; with AKT1, 0%; with AKT2, 0%; in the test on AKT3, 7%; with ALK it was 8%; with AMPK-alpha1, 5%. Besides, the “%Inh” value in the test with AMPK-alpha2, in the test with ANKK1, with ARK5, with ASK1, in the test with ASK2 and with AURKA was 0% in each case. Besides, the “%Inh” value with AURKB was 82%; with AURKC it was 48%; in the test on AXL, 84%; in the test with BIKE it was 4%; in the test on BLK it was 99.3%; in the test on BMPR1A, 0%. Also, the “%Inh” value with BMPR1B and with BMPR2 was 0% in each case.

Consider `FC(F)(F)c1cc(Br)cc(Nc2nccc(-c3cnn4ncccc34)n2)c1` [GW810578], for which the “%Inh” value in the test with ADCK4 stood at 27%; in the test with AKT1, 6%; in the test on AKT2 it was 6%; in the test with AKT3, 20%; in the test on ALK, 0%; with AMPK-alpha1, 24%. In addition, the “%Inh” value is recorded as 16% in the test on AMPK-alpha2; 27% with ANKK1; 40% with ARK5; 0% with ASK1; 25% with ASK2; 9% in the test on AURKA. In addition, the “%Inh” value is on record as 16% in the test on AURKB; 16% in the test on AURKC; 3% in the test with AXL; 29% in the test with BIKE; 0% in the test on BLK; 8% in the test on BMPR1A. In addition, the “%Inh” value is recorded as 7% with BMPR1B and 0% with BMPR2.

For `Cn1ccc2ncnc(Oc3ccc(NC(=O)Nc4cccc(C(F)(F)F)c4)c(Cl)c3)c21`, the “%Inh” value is given as 6% with ADCK4; 0% with AKT1; 0% with AKT2; 0% in the test on AKT3; 0% in the test on ALK; 15% with AMPK-alpha1. Moreover, the “%Inh” value is listed as 0% with AMPK-alpha2; 0% with ANKK1; 3% with ARK5; 5% in the test on ASK1; 0% in the test on ASK2; 0% in the test with AURKA. Moreover, the “%Inh” value in the test on AURKB was found to be 51%; in the test with AURKC, 29%; in the test on AXL, 75%; in the test on BIKE, 0%; in the test on BLK it was 6%; in the test with BMPR1A, 15%. Moreover, the “%Inh” value with BMPR1B and with BMPR2 was 0% each time.

With `CS(=O)(=O)Nc1ccc(-c2ccnc3[nH]ccc23)cc1` [GSK993273], the “%Inh” value in the test with ADCK4 is 22%; in the test on AKT1 it was 0%; in the test on AKT2, 21%; with AKT3, 0%; in the test with ALK, 18%; with AMPK-alpha1, 94.4%. For the same compound, the “%Inh” value with AMPK-alpha2 worked out at 0%; with ANKK1, 27%; with ARK5 it was 0%; with ASK1, 44%; in the test with ASK2 it was 21%; with AURKA it was 39%. The “%Inh” value worked out at 48% in the test with AURKB; 76% with AURKC; 76% in the test with AXL; 97.5% in the test with BIKE; 0% in the test on BLK; 1% in the test on BMPR1A. The “%Inh” value in the test on BMPR1B is 3%; in the test on BMPR2 it was 43%.

Consider `CC(C)S(=O)(=O)N1CCN(Cc2ccc3c(c2)nc(NC(=O)c2ccsc2)n3C[C@H](O)c2ccccc2)CC1` [GW635815], for which the “%Inh” value amounted to 27% in the test with ADCK4; 0% in the test on AKT1; 16% with AKT2; 0% in the test with AKT3; 68% with ALK; 0% with AMPK-alpha1. The “%Inh” value in the test on AMPK-alpha2 is 2%; with ANKK1, 19%; in the test on ARK5, 60%; in the test with ASK1, 17%; in the test with ASK2, 0%; in the test on AURKA, 8%. Also, the “%Inh” value stood at 0% in the test on AURKB; 37% with AURKC; 97.7% with AXL; 57% with BIKE; 65% in the test with BLK; 15% in the test on BMPR1A. Moreover, the “%Inh” value in the test with BMPR1B came out at 0%; with BMPR2, 50%.

Take `CC(C(=O)NC1CCN(c2ccnc(Nc3ccc(F)cc3)n2)C1)c1ccc(Cl)cc1` (centres unmarked) [GSK1379713]: the “%Inh” value in the test on ADCK4 was determined as 13%; in the test on AKT1 it was 0%; in the test with AKT2, 0%; in the test with AKT3, 0%; in the test on ALK, 5%; in the test on AMPK-alpha1, 10%. Besides, the “%Inh” value with AMPK-alpha2 amounted to 0%; with ANKK1 it was 4%; in the test on ARK5 it was 0%; in the test on ASK1 it was 0%; in the test on ASK2, 0%; in the test with AURKA it was 0%. In addition, the “%Inh” value turned out to be 36% with AURKB; 47% with AURKC; 11% with AXL; 16% in the test with BIKE; 32% in the test with BLK; 0% in the test with BMPR1A. The “%Inh” value in the test with BMPR1B and in the test with BMPR2 was 0% throughout.

As to `CNC(=O)c1ccccc1Nc1nc(Nc2cccc(CS(C)(=O)=O)c2)ncc1C.O=CO` [GSK1520489], the “%Inh” value in the test on ADCK4 is recorded as 33%; with AKT1, 0%; with AKT2, 0%; with AKT3, 0%; in the test with ALK it was 95.1%; in the test on AMPK-alpha1, 96.4%. The “%Inh” value with AMPK-alpha2 was determined as 97.9%; in the test with ANKK1 it was 39%; in the test on ARK5, 99.1%; with ASK1 it was 0%; in the test with ASK2, 13%; in the test on AURKA, 100%. The “%Inh” value in the test with AURKB amounted to 99.9%; in the test on AURKC it was 96.8%; with AXL, 100%; in the test with BIKE, 99.2%; with BLK, 99.6%; with BMPR1A it was 0%. In addition, the “%Inh” value in the test on BMPR1B turned out to be 99.9%; with BMPR2, 99.3%.

As for `COc1cc2ncn(-c3cc(OCC4CCCCC4)c(C(N)=O)s3)c2cc1OC` [GSK204559], the “%Inh” value with ADCK4 came out at 11%; in the test on AKT1, 0%; in the test with AKT2, 0%; in the test with AKT3, 0%; in the test on ALK, 22%; in the test on AMPK-alpha1, 0%. Besides, the “%Inh” value in the test with AMPK-alpha2 was 27%; with ANKK1, 14%; in the test with ARK5, 0%; with ASK1 it was 14%; in the test on ASK2, 8%; in the test on AURKA, 0%. Further, the “%Inh” value in the test on AURKB is on record as 13%; in the test with AURKC, 60%; in the test with AXL, 0%; in the test on BIKE, 90%; with BLK it was 33%; in the test on BMPR1A, 0%. Further, the “%Inh” value worked out at 0% with BMPR1B and 5% with BMPR2.

Turning to `Cc1ccn2nc(-c3ccc(F)cc3)c(-c3ccncc3)c2c1.Cl` [GW457859], the “%Inh” value in the test on ADCK4 was determined as 59%; with AKT1, 0%; in the test with AKT2, 0%; in the test with AKT3, 0%; in the test with ALK, 1%; in the test on AMPK-alpha1, 5%. The “%Inh” value with AMPK-alpha2 came to 0%; in the test on ANKK1, 5%; in the test on ARK5, 5%; with ASK1 it was 0%; in the test on ASK2, 0%; in the test on AURKA it was 10%. The “%Inh” value in the test with AURKB was found to be 0%; in the test on AURKC it was 8%; in the test with AXL, 3%; in the test with BIKE, 17%; in the test with BLK it was 26%; with BMPR1A, 0%. For the same compound, the “%Inh” value with BMPR1B turned out to be 0%; with BMPR2, 3%.
